Test results published in PubChem BioAssay (NCATS).
Results filed as inconclusive are left out. Calls of active or inactive are those of the source. Calls come from the whole dose curve; as a rule, active = well fitted curve in the direction sought with a large enough effect; inconclusive = small, poorly fitted or top-dose-only effect, or another doubt; inactive = no such curve, though single readings can be large; an effect the other way counts as inactive or inconclusive.

What was measured:
[1] = Primary qHTS for inhibitors of La Crosse Virus (LACV) - induced cell death in SH-SY5Y cells (AID 1508616);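 note: top concentration of the series differs between compounds; higher means more rescue of cells from virus-induced death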
In short: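 Cytopathicity rescue screen: compounds pinned onto SH-SY5Y cells, which are then infected with LACV (MOI 0.01) and held 6 days at 37C. Percent activity is scaled between infected DMSO control and uninfected DMSO control.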

[2] = biological target: Calcium and integrin-binding protein 1 (Homo sapiens) (UniProt Q99828); assay: Validation qHTS for Identification of Calcium Integrin Binding protein 1 (CIB1) Competitor (AID 1508618)
Sequence of Calcium and integrin-binding protein 1 (Homo sapiens) (Q99828 whole entry, looked up): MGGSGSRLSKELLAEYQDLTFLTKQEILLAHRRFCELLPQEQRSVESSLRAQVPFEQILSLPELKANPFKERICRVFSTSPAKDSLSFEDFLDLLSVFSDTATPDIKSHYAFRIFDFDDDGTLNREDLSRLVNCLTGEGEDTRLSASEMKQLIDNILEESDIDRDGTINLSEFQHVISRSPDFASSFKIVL
In short: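 CIB1-GST (1 uM final) incubated 15 min at room temperature with compounds (up to 114 uM), then FITC-labelled alphaIIb peptide (100 nM) added. FP read (Ex 480/Em 540) after 15 min, pH 7.4 buffer containing 5 mM CaCl2.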

[3] = Primary qHTS for small molecule stabilizers of the endoplasmic reticulum resident proteome: Secreted ER Calcium Modulated Protein (SERCaMP) assay (AID 1508630)
In short: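 The SH-SY5Y reporter protocol was run at 3 concentrations up to 38.3 uM (primary) or 11 concentrations (follow-up): 16 h compound, 100 nM thapsigargin for 4 h, then extracellular luciferase luminescence.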

Papain (Carica papaya) = Papain (Carica papaya) (UniProt P00784); assay: Primary qHTS assay for inhibitors of the protease papain (AID 1645873);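 note: papain turnover of Z-FR-AMC read as the AMC fluorescence gain over 10 min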; note: potency is the fitted concentration of half-maximal effect
Sequence of Papain (Carica papaya) (P00784 whole entry, looked up): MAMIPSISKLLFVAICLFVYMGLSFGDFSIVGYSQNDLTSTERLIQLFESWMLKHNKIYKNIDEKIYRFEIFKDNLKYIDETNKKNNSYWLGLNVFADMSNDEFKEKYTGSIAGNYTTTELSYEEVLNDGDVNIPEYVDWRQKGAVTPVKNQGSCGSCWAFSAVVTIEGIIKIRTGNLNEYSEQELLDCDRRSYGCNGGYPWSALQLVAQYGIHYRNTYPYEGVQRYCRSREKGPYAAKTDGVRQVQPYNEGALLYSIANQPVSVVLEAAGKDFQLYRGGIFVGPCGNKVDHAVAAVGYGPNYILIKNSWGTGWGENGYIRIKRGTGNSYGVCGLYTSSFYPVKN

Measured: Potency

O=C(O)C1=CCNCC1
inactive: [1] | [2] | [3] | Papain (Carica papaya)

COc1ccc(-c2ccc(N)[n+](CCCC(=O)O)n2)cc1
inactive: [1] | [2] | [3] | Papain (Carica papaya)

Cc1ccc([N+](=O)[O-])cc1S(=O)(=O)N(C)C
inactive: [1] | [2] | [3] | Papain (Carica papaya)

CNC(=O)c1cc2c(cn1)[nH]c1ccccc12
inactive: [1] | [2] | [3]
active: Papain (Carica papaya) 25.1 µM

c1ccc2c(c1)CC(N1CCN(c3cccc4c3OCCO4)CC1)C2
inactive: [1] | [2] | [3] | Papain (Carica papaya)

CCCCCCCCCC[Si](C)(C)CCC(=O)NC(Cc1ccc(C)cc1)c1ccccc1 (centres undefined)
inactive: [1] | [2] | [3] | Papain (Carica papaya)

CCCCOc1cc(CC2CNC(=O)N2)ccc1OC (centres undefined)
inactive: [1] | [2] | [3] | Papain (Carica papaya)

CC(C)C[C@H](NC(=O)C1OC1C(=O)O)C(=O)NCCCCN=C(N)N (some centres undefined)
inactive: [1] | [2] | [3] | Papain (Carica papaya)

Cc1cc2c(cc1Cl)N(C(=O)Nc1ccnc3ccccc13)CC2
inactive: [1] | [2] | [3] | Papain (Carica papaya)

CCSC(=N)N
inactive: [1] | [2] | [3] | Papain (Carica papaya)

COc1ccc2c(c1)CCC1C2CC[C@@]2(C)C1CC[C@@H]2NCCCCCCN1C(=O)C=CC1=O (some centres undefined)
inactive: [1] | [2] | [3] | Papain (Carica papaya)

O=C(c1ccc2c(c1)OCCO2)N1CCCCC1
inactive: [1] | [2] | [3] | Papain (Carica papaya)

CCC(=O)N1CCN(C(=O)c2ccccc2)CC1
inactive: [1] | [2] | [3] | Papain (Carica papaya)

O=C(O)c1ccccc1Nc1ccccc1
inactive: [1] | [2] | [3] | Papain (Carica papaya)

OC[C@H]1NC[C@@H](O)[C@@H]1O
inactive: [1] | [2] | [3] | Papain (Carica papaya)

OC1(c2ccc(Cl)cc2)CCN(Cc2c[nH]c3ccccc23)CC1
inactive: [1] | [2] | [3] | Papain (Carica papaya)

N[C@H](C(=O)O)[C@H]1C[C@@H]1C(=O)O
inactive: [1] | [2] | [3] | Papain (Carica papaya)

Nc1ncnc2c1ncn2C1CCCO1 (centres undefined)
inactive: [1] | [2] | [3] | Papain (Carica papaya)

N[C@H](C(=O)O)[C@H](O)C(=O)O
inactive: [1] | [2] | [3] | Papain (Carica papaya)

Cc1cccc(C(=O)NCN2CCN(c3ccccc3C#N)CC2)c1
inactive: [1] | [2] | [3] | Papain (Carica papaya)

Nc1ncnc2c1ncn2C1CCCC1
inactive: [1] | [2] | [3] | Papain (Carica papaya)

O=C(O)[C@H]1NCCC[C@H]1C(=O)O
inactive: [1] | [2] | [3] | Papain (Carica papaya)

NOCC(=O)O
inactive: [1] | [2] | [3] | Papain (Carica papaya)

NCCC1CCCC(CCN)N1 (centres undefined)
inactive: [1] | [2] | [3] | Papain (Carica papaya)

COc1ccc(C(=O)NCc2cccnc2)cc1C(=O)NCc1cccnc1
inactive: [1] | [2] | [3] | Papain (Carica papaya)

COc1cc(CC(=O)O)ccc1O
inactive: [1] | [2] | [3] | Papain (Carica papaya)
